Test results published in article PMC7862700, “An all-to-all approach to the identification of sequence-specific readers for epigenetic DNA modifications on cytosine”.

How the values were obtained:
Test in all cases: DAPPL (digital affinity profiling via proximity ligation, sequencing); 10 mM Tris-HCl pH 7.5, 50 mM NaCl, 1 mM DTT, 4% glycerol, room temperature, 30 min; GST-TFs on glutathione beads, 16-mer random dsDNA library, 0.1% formaldehyde crosslink after washing; high values mean tight binding
Conditions in all cases: protein: recombinant; tags: N-terminal GST; dsDNA, one strand shown
[1] = target: T1, ELK4 (Homo sapiens, UniProt P28324-2 1-405)
T1 sequence: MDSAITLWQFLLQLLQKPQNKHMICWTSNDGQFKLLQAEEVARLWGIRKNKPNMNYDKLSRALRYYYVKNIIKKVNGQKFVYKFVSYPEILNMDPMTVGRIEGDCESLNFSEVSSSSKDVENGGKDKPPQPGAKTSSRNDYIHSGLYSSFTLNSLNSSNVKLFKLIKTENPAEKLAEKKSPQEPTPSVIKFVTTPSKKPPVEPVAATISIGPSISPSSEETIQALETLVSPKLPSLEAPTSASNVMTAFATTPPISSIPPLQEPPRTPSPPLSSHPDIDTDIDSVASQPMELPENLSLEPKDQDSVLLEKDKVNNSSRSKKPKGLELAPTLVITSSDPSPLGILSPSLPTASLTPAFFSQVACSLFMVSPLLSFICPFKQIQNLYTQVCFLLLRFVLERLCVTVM
In short: (§1)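 Pools of DNA-barcoded human transcription factors, expressed in yeast as GST fusions on glutathione beads and combined with a tag-only sample, were incubated with 200 nmole of a 16-mer random double-stranded DNA library. Incubation took 30 min at room temperature in Tris/NaCl/DTT/glycerol buffer and was followed by washing, 0.1% formaldehyde crosslinking, proximity ligation (BsaI/T4 ligase, 1 h, 37 °C), PCR amplification and sequencing on an Illumina NextSeq500. Binding signal is the ratio of a hexamer's read frequency for a factor to its frequency for the tag-only sample.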

[2] = target: T2, ETV2 (Homo sapiens, UniProt O00321 1-342)
T2 sequence: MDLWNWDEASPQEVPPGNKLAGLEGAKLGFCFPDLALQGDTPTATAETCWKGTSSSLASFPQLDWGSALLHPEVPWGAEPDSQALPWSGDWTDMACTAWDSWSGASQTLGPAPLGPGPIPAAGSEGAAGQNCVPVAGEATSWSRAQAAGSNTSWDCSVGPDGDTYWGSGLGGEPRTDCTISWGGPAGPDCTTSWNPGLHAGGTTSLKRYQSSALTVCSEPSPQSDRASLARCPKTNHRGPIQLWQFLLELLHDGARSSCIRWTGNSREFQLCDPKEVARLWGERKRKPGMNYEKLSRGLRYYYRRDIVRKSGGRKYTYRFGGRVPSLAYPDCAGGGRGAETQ
In short: as §1

[3] = target: T3, ELF3 (Homo sapiens, UniProt P78545 1-371)
T3 sequence: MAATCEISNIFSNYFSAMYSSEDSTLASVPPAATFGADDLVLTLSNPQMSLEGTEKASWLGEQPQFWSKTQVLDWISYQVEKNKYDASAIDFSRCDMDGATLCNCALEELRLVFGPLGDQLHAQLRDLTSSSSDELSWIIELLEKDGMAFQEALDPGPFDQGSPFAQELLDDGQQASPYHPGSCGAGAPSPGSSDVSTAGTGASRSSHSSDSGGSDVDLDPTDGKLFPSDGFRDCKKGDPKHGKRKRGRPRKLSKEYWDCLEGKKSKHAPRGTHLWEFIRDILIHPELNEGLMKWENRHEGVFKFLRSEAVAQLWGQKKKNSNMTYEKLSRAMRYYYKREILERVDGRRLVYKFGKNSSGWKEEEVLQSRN
In short: as §1

[4] = target: CRX (Homo sapiens, UniProt O43186 1-299)
Sequence of CRX (O43186 whole entry): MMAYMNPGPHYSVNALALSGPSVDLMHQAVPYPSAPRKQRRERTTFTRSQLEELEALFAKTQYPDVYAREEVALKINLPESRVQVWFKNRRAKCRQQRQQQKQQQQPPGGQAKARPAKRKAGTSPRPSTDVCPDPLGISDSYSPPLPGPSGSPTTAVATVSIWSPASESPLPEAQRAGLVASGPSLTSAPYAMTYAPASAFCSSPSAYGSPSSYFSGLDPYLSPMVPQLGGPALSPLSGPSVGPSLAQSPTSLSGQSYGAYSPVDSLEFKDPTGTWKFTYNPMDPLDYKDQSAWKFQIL
In short: as §1

[5] = target: T4, ETV7 (Homo sapiens, UniProt Q9Y603 1-341)
T4 sequence: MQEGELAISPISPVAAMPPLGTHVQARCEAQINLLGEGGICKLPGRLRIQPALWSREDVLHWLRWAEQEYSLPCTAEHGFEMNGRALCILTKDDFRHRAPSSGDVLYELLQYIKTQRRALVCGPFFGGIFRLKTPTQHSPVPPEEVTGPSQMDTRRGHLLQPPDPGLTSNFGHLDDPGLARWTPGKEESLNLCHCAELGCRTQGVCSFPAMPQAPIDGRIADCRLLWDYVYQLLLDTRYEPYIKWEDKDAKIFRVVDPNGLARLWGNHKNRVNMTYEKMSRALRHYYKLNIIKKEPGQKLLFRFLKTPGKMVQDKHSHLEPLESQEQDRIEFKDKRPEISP
In short: as §1

[6] = target: T5, ELF5 (Homo sapiens, UniProt Q9UKW6-2 1-255)
T5 sequence: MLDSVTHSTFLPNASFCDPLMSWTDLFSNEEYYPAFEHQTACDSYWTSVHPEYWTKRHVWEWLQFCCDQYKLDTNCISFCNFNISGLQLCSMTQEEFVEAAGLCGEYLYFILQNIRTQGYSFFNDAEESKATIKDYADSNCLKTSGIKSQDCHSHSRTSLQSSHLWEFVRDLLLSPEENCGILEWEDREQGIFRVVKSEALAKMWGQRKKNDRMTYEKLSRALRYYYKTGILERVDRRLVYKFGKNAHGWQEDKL
In short: as §1

## AAAGCG
[1]
  binding signal: 1.25 fold enrichment (6-mer frequency, TF over GST control)
[2]
  binding signal: 1.06 fold enrichment (6-mer frequency, TF over GST control)
[3]
  binding signal: 1.14 fold enrichment (6-mer frequency, TF over GST control)
[4]
  binding signal: 1.14 fold enrichment (6-mer frequency, TF over GST control)
[5]
  binding signal: 1.11 fold enrichment (6-mer frequency, TF over GST control)
[6]
  binding signal: 1.07 fold enrichment (6-mer frequency, TF over GST control)

## CATCCA
[1]
  binding signal: 1.07 fold enrichment (6-mer frequency, TF over GST control)

## GCCCCA
[1]
  binding signal: 1.06 fold enrichment (6-mer frequency, TF over GST control)

## ACCACC
[1]
  binding signal: 1.16 fold enrichment (6-mer frequency, TF over GST control)
[3]
  binding signal: 1.21 fold enrichment (6-mer frequency, TF over GST control)
[6]
  binding signal: 1.07 fold enrichment (6-mer frequency, TF over GST control)

## TGCTGC
[1]
  binding signal: 1.22 fold enrichment (6-mer frequency, TF over GST control)
[3]
  binding signal: 1.11 fold enrichment (6-mer frequency, TF over GST control)
[5]
  binding signal: 1.1 fold enrichment (6-mer frequency, TF over GST control)
[6]
  binding signal: 1.16 fold enrichment (6-mer frequency, TF over GST control)

## GCCCAC
[1]
  binding signal: 1 fold enrichment (6-mer frequency, TF over GST control)
[3]
  binding signal: 1.03 fold enrichment (6-mer frequency, TF over GST control)

## CTGCGG
[2]
  binding signal: 1.25 fold enrichment (6-mer frequency, TF over GST control)
[3]
  binding signal: 1.2 fold enrichment (6-mer frequency, TF over GST control)
[5]
  binding signal: 1.18 fold enrichment (6-mer frequency, TF over GST control)
[6]
  binding signal: 1.06 fold enrichment (6-mer frequency, TF over GST control)

## ATACCG
[1]
  binding signal: 1.04 fold enrichment (6-mer frequency, TF over GST control)
[2]
  binding signal: 1.07 fold enrichment (6-mer frequency, TF over GST control)
[3]
  binding signal: 1.2 fold enrichment (6-mer frequency, TF over GST control)
[5]
  binding signal: 1.04 fold enrichment (6-mer frequency, TF over GST control)
[6]
  binding signal: 1.13 fold enrichment (6-mer frequency, TF over GST control)

## CACGGA
[1]
  binding signal: 1.05 fold enrichment (6-mer frequency, TF over GST control)
[3]
  binding signal: 1.09 fold enrichment (6-mer frequency, TF over GST control)
[6]
  binding signal: 1.29 fold enrichment (6-mer frequency, TF over GST control)

## GAAGTC
[2]
  binding signal: 1.08 fold enrichment (6-mer frequency, TF over GST control)
[3]
  binding signal: 1.1 fold enrichment (6-mer frequency, TF over GST control)
[5]
  binding signal: 1.1 fold enrichment (6-mer frequency, TF over GST control)
[6]
  binding signal: 1.26 fold enrichment (6-mer frequency, TF over GST control)

## TACGGT
[1]
  binding signal: 1.02 fold enrichment (6-mer frequency, TF over GST control)
[2]
  binding signal: 1.07 fold enrichment (6-mer frequency, TF over GST control)
[3]
  binding signal: 1.11 fold enrichment (6-mer frequency, TF over GST control)
[4]
  binding signal: 1.03 fold enrichment (6-mer frequency, TF over GST control)
[5]
  binding signal: 1.08 fold enrichment (6-mer frequency, TF over GST control)
[6]
  binding signal: 1.04 fold enrichment (6-mer frequency, TF over GST control)

## GGACTC
[1]
  binding signal: 1.04 fold enrichment (6-mer frequency, TF over GST control)
[2]
  binding signal: 1.01 fold enrichment (6-mer frequency, TF over GST control)

## AGCTGT
[1]
  binding signal: 1.04 fold enrichment (6-mer frequency, TF over GST control)
[2]
  binding signal: 1.07 fold enrichment (6-mer frequency, TF over GST control)
[4]
  binding signal: 1.02 fold enrichment (6-mer frequency, TF over GST control)

## GTTACG
[1]
  binding signal: 1.03 fold enrichment (6-mer frequency, TF over GST control)
[2]
  binding signal: 1.22 fold enrichment (6-mer frequency, TF over GST control)
[5]
  binding signal: 1.02 fold enrichment (6-mer frequency, TF over GST control)

## AGTATG
[3]
  binding signal: 1.08 fold enrichment (6-mer frequency, TF over GST control)
[5]
  binding signal: 1.12 fold enrichment (6-mer frequency, TF over GST control)
[6]
  binding signal: 1.06 fold enrichment (6-mer frequency, TF over GST control)

## GGCTCG
[1]
  binding signal: 1.11 fold enrichment (6-mer frequency, TF over GST control)
[3]
  binding signal: 1 fold enrichment (6-mer frequency, TF over GST control)

## CGGAAC
[2]
  binding signal: 1.14 fold enrichment (6-mer frequency, TF over GST control)
[3]
  binding signal: 1.11 fold enrichment (6-mer frequency, TF over GST control)
[6]
  binding signal: 1.3 fold enrichment (6-mer frequency, TF over GST control)

## CGCTAT
[1]
  binding signal: 1.07 fold enrichment (6-mer frequency, TF over GST control)
[2]
  binding signal: 1.15 fold enrichment (6-mer frequency, TF over GST control)
[3]
  binding signal: 1.01 fold enrichment (6-mer frequency, TF over GST control)
[5]
  binding signal: 1.25 fold enrichment (6-mer frequency, TF over GST control)
[6]
  binding signal: 1.16 fold enrichment (6-mer frequency, TF over GST control)

## CGCGAC
[1]
  binding signal: 1.14 fold enrichment (6-mer frequency, TF over GST control)
[2]
  binding signal: 1.34 fold enrichment (6-mer frequency, TF over GST control)
[3]
  binding signal: 1.05 fold enrichment (6-mer frequency, TF over GST control)

## GCTGCG
[3]
  binding signal: 1.03 fold enrichment (6-mer frequency, TF over GST control)
[5]
  binding signal: 1.19 fold enrichment (6-mer frequency, TF over GST control)
[6]
  binding signal: 1.04 fold enrichment (6-mer frequency, TF over GST control)

## CCCCGT
[2]
  binding signal: 1.1 fold enrichment (6-mer frequency, TF over GST control)
[3]
  binding signal: 1.26 fold enrichment (6-mer frequency, TF over GST control)
[6]
  binding signal: 1.06 fold enrichment (6-mer frequency, TF over GST control)

## GGCCCC
[1]
  binding signal: 1.02 fold enrichment (6-mer frequency, TF over GST control)
[2]
  binding signal: 1.13 fold enrichment (6-mer frequency, TF over GST control)
[3]
  binding signal: 1.02 fold enrichment (6-mer frequency, TF over GST control)

## TGCGGC
[3]
  binding signal: 1.33 fold enrichment (6-mer frequency, TF over GST control)
[5]
  binding signal: 1.07 fold enrichment (6-mer frequency, TF over GST control)

## TCGCTG
[1]
  binding signal: 1.15 fold enrichment (6-mer frequency, TF over GST control)
[3]
  binding signal: 1.12 fold enrichment (6-mer frequency, TF over GST control)
[5]
  binding signal: 1.06 fold enrichment (6-mer frequency, TF over GST control)

## CATACC
[2]
  binding signal: 1.16 fold enrichment (6-mer frequency, TF over GST control)
[3]
  binding signal: 1 fold enrichment (6-mer frequency, TF over GST control)
[5]
  binding signal: 1.03 fold enrichment (6-mer frequency, TF over GST control)
[6]
  binding signal: 1.04 fold enrichment (6-mer frequency, TF over GST control)

## CGATGT
[2]
  binding signal: 1.07 fold enrichment (6-mer frequency, TF over GST control)
[3]
  binding signal: 1.11 fold enrichment (6-mer frequency, TF over GST control)
[5]
  binding signal: 1.14 fold enrichment (6-mer frequency, TF over GST control)

## GGTCCT
[1]
  binding signal: 1.05 fold enrichment (6-mer frequency, TF over GST control)
[2]
  binding signal: 1.13 fold enrichment (6-mer frequency, TF over GST control)
[5]
  binding signal: 1.09 fold enrichment (6-mer frequency, TF over GST control)

## TGTGGC
[1]
  binding signal: 1.16 fold enrichment (6-mer frequency, TF over GST control)
[2]
  binding signal: 1.23 fold enrichment (6-mer frequency, TF over GST control)
[3]
  binding signal: 1.02 fold enrichment (6-mer frequency, TF over GST control)
[5]
  binding signal: 1.01 fold enrichment (6-mer frequency, TF over GST control)

## AACTGA
[2]
  binding signal: 1.07 fold enrichment (6-mer frequency, TF over GST control)
[3]
  binding signal: 1.12 fold enrichment (6-mer frequency, TF over GST control)
[5]
  binding signal: 1.05 fold enrichment (6-mer frequency, TF over GST control)
[6]
  binding signal: 1.01 fold enrichment (6-mer frequency, TF over GST control)

## GTACGC
[3]
  binding signal: 1.17 fold enrichment (6-mer frequency, TF over GST control)
[5]
  binding signal: 1.09 fold enrichment (6-mer frequency, TF over GST control)
[6]
  binding signal: 1.06 fold enrichment (6-mer frequency, TF over GST control)

## CAGCTA
[1]
  binding signal: 1.16 fold enrichment (6-mer frequency, TF over GST control)
[3]
  binding signal: 1.1 fold enrichment (6-mer frequency, TF over GST control)
[4]
  binding signal: 1.05 fold enrichment (6-mer frequency, TF over GST control)
[5]
  binding signal: 1.13 fold enrichment (6-mer frequency, TF over GST control)

## GCCGCC
[3]
  binding signal: 1.08 fold enrichment (6-mer frequency, TF over GST control)
[5]
  binding signal: 1.03 fold enrichment (6-mer frequency, TF over GST control)
[6]
  binding signal: 1.01 fold enrichment (6-mer frequency, TF over GST control)
